# Screening results deposited in PubChem by National Center for Advancing Translational Sciences (NCATS).
# uPA generation = qHTS for Inhibitors of Cell Surface uPA Generation | cell surface uPA generation assay, qHTS | Potency, µM (series often up to 38.3 µM), for the others: at the highest dose activity change, negative = inhibition, usual class: inhibitors | 330,000 tested, 0.31% active; active = well fitted inhibition curve with a large enough effect; inconclusive = small, poorly fitted or top-dose-only effect; inactive = no such curve, though single readings can be large or run the other way; tested in mouse RAW 264.7 cells; also: potency is read from the fitted curve at half-maximal effect; % is scaled to controls: 0 for no effect and ±100 for the full control effect; nearly all actives have a fitted effect of over 55% in size
# MCF10A rereplic = A quantitative high throughput screen for small molecules that induce DNA re-replication in MCF 10a normal breast cells. MCF 10A DNA re-replication, Hoechst nuclear intensity, 48 h. Potency, µM (highest dose often 46.1 µM), inactives show at the top dose activity, positive = re-replication, usual class: activators. 350,000 tested, 2.9% active. AID 624296, 2012; also: potency is read from the fitted curve at half-maximal effect; % of control where 0% means no effect; nearly all actives have a fitted effect of over 50% in size
# SW480 rerep = A quantitative high throughput screen for small molecules that induce DNA re-replication in SW480 colon adenocarcinoma cells; SW480 DNA re-replication, Hoechst DNA content imaging, 48 h; Potency, µM (series often up to 46.1 µM), inactives show top-dose re-replication activation, actives largely listed as activators; 340,000 tested, 1.8% active; AID 624297, 2012; also: potency is read from the fitted curve at half-maximal effect; % of control where 0% means no effect; nearly all actives have a fitted effect of over 55% in size
#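 First, 250 cells per well were seeded. Next, compound or vehicle (23 nL) was pinned in, plates sat 48 hr at 37 C. Finally Hoechst was added for 40 min before fluorescence scanning.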
# Giardia killer = Small Molecules that selectively kill Giardia lamblia: qHTS | Giardia lamblia trophozoite viability | activity change, % at 7.66 µM, hits read low | 340,000 tested, 0.15% active; in the data active = activity change below about -80%; inconclusive = between about -30% and that limit;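 also: parasites exposed to compound for two days anaerobically before the ATP read; % is scaled to controls: 0 for no effect and ±100 for the full control effect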
#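 Luminescence from cellular ATP indicates surviving trophozoites (100 cells/well) following 48 hrs anaerobic compound treatment at 37 deg C; signal develops 15-30 min at room temperature.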
# Active calls of the source: *; ? = inconclusive; nt = no result given; ! = not confirmed by another sample; [ ] = another dose, or the depositor's remark. Compounds with a hit are over-represented: about 4.3% of the library has one in this group of screens. Unless noted, calls follow the shape of the dose curve; as a rule, active = well fitted activation curve with a large enough effect; inconclusive = small, poorly fitted or top-dose-only effect; inactive = no such curve, though single readings can be large or run the other way.
SMILES,uPA generation,MCF10A rereplic,SW480 rerep,Giardia killer
CCOC(=O)C1=C(C(=O)OCC)c2ccc(OC)c(OC)c2C1,-3%,-1%,29%,-2
COCCCNC(=S)N(CCO)Cc1cc2cc3c(cc2[nH]c1=O)OCCO3,-1%,0.65µM*,-69%,-2
Nc1c(C(=O)NCCN2CCOCC2)c2nc3ccccc3nc2n1-c1cccc(F)c1,14%,18µM*,16µM*,11
CCN(CC)c1ccc(/C=N/N=C(c2ccccc2)c2ccccc2)c(O)c1,2%,?,23µM*,-14
Cc1cc(C)c2nc(N3C(=O)C(O)=C(C(=O)c4ccco4)C3c3ccc(O)cc3)sc2c1 (centres undefined),1%,?,-9%,9
CCC(=O)N1N=C(c2cccs2)CC1c1ccco1 (centres undefined),-2%,?,8%,13
O=Cc1ccc(Oc2cc(-c3ccccc3)nc(-c3ccccc3)n2)cc1,1%,17%,13%,-6
CCOC(=O)c1sc(NC(=O)c2cc(-c3ccccc3C)nc3ccccc23)c(C#N)c1C,-11%,2.6µM*,3%,6
COc1cccc(NC(=O)CSc2ccc3nnc(CCNC(=O)c4ccccc4)n3n2)c1,3%,-2%,-23%,?
COc1ccc(C(=O)Nc2nc3ccccc3[nH]2)cc1,-23%,0%,?,?
O=C1C(=O)c2ccccc2C(O)=C1C1CCC(c2ccc(Cl)cc2)CC1 (centres undefined),19%,0.033µM*,3%,15
Cn1c(-c2c(N)n(-c3ccccc3)c3nc4ccccc4nc23)nc2ccccc21,-1%,8.2µM*,15µM*,10
CCOC(=O)c1c(NC(=O)COc2ccccc2OCC)sc2c1CC(C)(C)NC2(C)C,3%,?,?,5
O=C(Nc1ccc2c(c1)OCCO2)NC1(C(F)(F)F)Oc2ccccc2O1,2.5µM*,6%,-6%,15
CCOC(=O)c1ccc(-c2c(-c3ccccc3OC)sc3cc4c(cc23)OCO4)cc1F,5.6µM*,?,1%,-30
CC(C)c1ccccc1NC(=O)CNCCc1ccc(C(F)(F)F)cc1,10%,?,?,1
CC(=O)N1CCN(S(=O)(=O)c2cccc(C(=O)OCC(=O)N(Cc3ccccc3)C(C)(C)C)c2)CC1,?,7.3µM*,-9%,0
O=C1OCC2=C1C(c1ccc(F)cc1)c1cc3c(cc1N2)OCCO3 (centres undefined),-7%,?,0.1µM*,-3
Cc1ccc(C(=O)NC(=C(Cl)Cl)S(=O)(=O)c2ccccc2)cc1,?,21µM*,-4%,20
O=C1CC(Sc2nnc(-c3ccccc3)o2)C(=O)N1c1ccccc1 (centres undefined),0%,5.8µM*,7.3µM*,-5
Cc1ccsc1/C=N\NC(=O)Cn1nnc2ccccc21,-11%,?,18µM*,-3
COc1ccc(N=Cc2c(O)ccc3ccccc23)cc1,-5%,-1%,4%,9
COC(=O)C1=C[C@@H](C(=O)OC)[C@@H]2C3=C(C(=O)C2(C)C)[C@H](C)n2c(=O)n(-c4ccccc4)c(=O)n2[C@@H]3C1,-11%,?,5.2µM*,3
COCCn1c(C)cc(/C=C(\C#N)C(=O)OC(C)C(=O)Nc2ccc(NC(C)=O)cc2)c1C (centres undefined),5%,?,18µM*,-15
COc1ccc(C2C(C#N)=C(N)Oc3cc4c(cc32)OCO4)cc1 (centres undefined),-24%,21µM*,?,2
SMILES,uPA generation,MCF10A rereplic,SW480 rerep,Giardia killer
CC1CCCN(S(=O)(=O)c2ccc(C(=O)Nc3sc4c(c3C(N)=O)CCN(C)C4)cc2)C1 (centres undefined),7%,?,?,55
Cn1c(N/N=C/c2cc3ccccc3nc2Cl)nc2ccccc21,-8%,?,?,-88*
O=C(O)c1cc(Cl)c(Cl)cc1C(=O)N1CCCC1,12%,2%,-7%,-91*
Cc1csc(NC(=O)CN2C(=O)COc3ccc(Cl)cc32)n1,6%,10%,0%,11
COc1ccc(S(=O)(=O)Nc2ccccc2C)cc1,-11%,21µM*,13µM*,8
O=C(N/N=C/C(Br)=C\c1ccccc1)c1ccc2nc[nH]c2c1,-9%,23µM*,?,-13
COc1ccc(-c2cc(=O)c3c(O)c(OC)c(OC)c(OC)c3o2)cc1,-1%,14%,?,?
O=C(N/N=C/c1cc(Br)ccc1O)c1ccncc1,-16%,?,?,-8
CC1=[N+](C)c2ccc3ccccc3c2C1(C)C,2.2µM*,?,?,-5
